About 3,300 (8.5%) of roughly 39,000 compounds were called active. The list comes from a sample in which actives are over-represented; it also holds similar structures and randomly drawn compounds.
Test system: HepG2
Test: cytotoxicity call (relative viability < 0.9)
Settings: 10 µM

| SMILES | cytotoxicity call |
| --- | --- |
| O=C(C[C@H]1C[C@@H]2c3cc(NS(=O)(=O)c4ccc(F)cc4)ccc3O[C@@H]2[C@@H](CO)O1)NCc1cccnc1 | inactive |
| COc1ccc(S(=O)(=O)Nc2cccc3c2O[C@H](CN(C)C(=O)NC(C)C)[C@@H](C)CN([C@H](C)CO)C3=O)cc1 | inactive |
| C[C@@H]1CN([C@H](C)CO)C(=O)c2cc(NS(=O)(=O)c3cn(C)cn3)ccc2O[C@H]1CN(C)Cc1ccncc1 | inactive |
| N[C@H](C(=O)O)[C@@H]1CC(Cl)=NO1 | active |
| CC(C)(C(=O)O)c1ccc(C(O)CCCN2CCC(C(O)(c3ccccc3)c3ccccc3)CC2)cc1.Cl (stereo not drawn) | inactive |
| C[C@H](CO)N1C[C@H](C)[C@H](CN(C)Cc2ccc3c(c2)OCCN3C)OCc2cnnn2CCCC1=O | inactive |
| O=C(N[C@@H](c1ccc2c(c1)OCO2)c1ccccn1)C1CCN(CCOc2ccc(Cl)cc2Cl)CC1 | inactive |
| Cc1noc(C)c1S(=O)(=O)Nc1ccc2c(c1)C(=O)N([C@H](C)CO)C[C@H](C)[C@H](CN(C)Cc1ccc3c(c1)OCO3)O2 | inactive |
| C[C@@H]1CN([C@H](C)CO)C(=O)c2cc(NC(=O)C3CCCCC3)ccc2O[C@@H]1CN(C)C(=O)Nc1ccc(C(F)(F)F)cc1 | inactive |
| C[C@@H]1CCCCO[C@@H](CN(C)C(=O)Cc2ccccc2)[C@@H](C)CN([C@H](C)CO)C(=O)c2cc(NS(=O)(=O)c3ccc(F)cc3)ccc2O1 | inactive |
| C[C@H](CO)N1C[C@H](C)[C@@H](CN(C)S(=O)(=O)c2ccccc2)OCCCC[C@H](C)Oc2ccc(NC(=O)CCC(F)(F)F)cc2C1=O | inactive |
| C[C@@H]1CCCCO[C@@H](CN(C)C(=O)c2ccccc2)[C@H](C)CN([C@H](C)CO)C(=O)c2cc(NC(=O)Nc3ccc(F)cc3)ccc2O1 | inactive |
| C[C@@H]1CCCCO[C@@H](CN(C)Cc2ccc3c(c2)OCO3)[C@@H](C)CN([C@H](C)CO)C(=O)c2cc(NC(=O)Nc3cccc4ccccc34)ccc2O1 | inactive |
| CCNC1CC(N)C(OC2OC(CN)=CCC2N)C(O)C1OC1OCC(C)(O)C(NC)C1O.O=S(=O)(O)O.O=S(=O)(O)O (stereo not drawn) | inactive |
| C[C@@H]1CN([C@@H](C)CO)C(=O)c2cccc(NC(=O)Nc3ccc(C(F)(F)F)cc3)c2O[C@@H]1CN(C)Cc1ccc(C(=O)Nc2ccccc2N)cc1 | active |
| COCCCN1C(=O)[C@@]2(Cc3ccccc31)c1ccccc1C(=O)N(C1CCCCC1)[C@H]2c1ccc(CO)cc1 | inactive |
| C[C@@H]1CN([C@@H](C)CO)C(=O)Cc2cc(NC(=O)Nc3ccccc3)ccc2O[C@@H]1CN(C)C(=O)Nc1ccc(C(F)(F)F)cc1 | inactive |
| C[C@@H]1CCCCO[C@H](CN(C)CC2CCCCC2)[C@H](C)CN([C@@H](C)CO)C(=O)c2cc(NC(=O)c3ccncc3)ccc2O1 | inactive |
| C[C@H](CO)N1C[C@H](C)[C@H](CN(C)CC2CCCCC2)OCCCC[C@H](C)Oc2ccc(NC(=O)Nc3ccc(F)cc3)cc2C1=O | active |
| C[C@H]1CC/C=C\[C@H]2O[C@@]34C=CCN(CCN5CCOCC5)C(=O)[C@H]3N(CCO)C(=O)[C@@H]4[C@@H]2C(=O)O1 | inactive |
| C[C@@H]1CN([C@H](C)CO)C(=O)c2cc(NC(=O)Nc3ccc(F)cc3)ccc2O[C@@H](C)CCCCO[C@@H]1CN(C)Cc1ccc(C(=O)O)cc1 | inactive |
| C[C@@H]1CN([C@@H](C)CO)C(=O)c2cccc(NS(=O)(=O)c3ccc(Cl)cc3)c2O[C@H]1CN(C)Cc1ccc(-c2ccccc2)cc1 | inactive |
| COc1cc(S(=O)(=O)NCCN2CCN(S(=O)(=O)c3cc(OC)c(Cl)cc3OC)CC2)c(OC)cc1Cl | inactive |
| CC(=O)O[C@H]1[C@H](O)[C@H](O)[C@H](O[C@@H]2[C@@H](Oc3cc(O)c4c(=O)cc(-c5ccc(O)c(O)c5)oc4c3)O[C@@H](C(=O)O)[C@H](O)[C@@H]2O)O[C@@H]1C | inactive |
| Cc1ccc(S(=O)(=O)N(C)C[C@@H]2Oc3ccc(NC(=O)Cn4cnnn4)cc3CC(=O)N([C@@H](C)CO)C[C@@H]2C)cc1 | inactive |

| SMILES | cytotoxicity call |
| --- | --- |
| Cc1nc(-c2ccc(Cl)cc2)c(-c2ccccc2)s1 | active |
| C[C@@H]1CCCCO[C@H](CN(C)C(=O)Nc2cccc3ccccc23)[C@@H](C)CN([C@H](C)CO)C(=O)c2cc(NS(=O)(=O)c3ccccc3)ccc2O1 | inactive |
| C[C@H](CO)N1C[C@H](C)[C@H](CN(C)S(=O)(=O)c2cn(C)cn2)Oc2ccc(NC(=O)Nc3ccc4c(c3)OCO4)cc2C1=O | inactive |
| C[C@H](CO)N1C[C@H](C)[C@H](CN(C)S(=O)(=O)c2ccccc2)Oc2cc(C#Cc3ccncc3)ccc2S1(=O)=O | active |
| C[C@@H]1CN([C@@H](C)CO)C(=O)Cc2cc(NC(=O)Nc3ccc(F)cc3)ccc2O[C@@H]1CN(C)Cc1ccc(Cl)c(Cl)c1 | active |
| C[C@@H]1CN([C@H](C)CO)C(=O)c2cccc(NC(=O)c3ccc(-c4nccs4)cc3)c2O[C@@H]1CN(C)Cc1ccc(C(F)(F)F)cc1 | active |
| CCCNC(=O)[C@@]1(c2ccc([N+](=O)[O-])cc2)CC(=O)N(CC23CC4CC(CC(C4)C2)C3)[C@@H]1c1ccc(CO)cc1I | inactive |
| C[C@@H]1CN([C@@H](C)CO)C(=O)Cc2cc(NS(=O)(=O)c3ccc(F)cc3)ccc2O[C@@H]1CN(C)Cc1ccc(Cl)c(Cl)c1 | active |
| CC(=O)N(C)C[C@H]1Oc2cc(C#CCN(C)C)ccc2S(=O)(=O)N([C@@H](C)CO)C[C@@H]1C | inactive |
| Oc1cc(O)c2cc(O)c(-c3ccc(O)c(O)c3)[o+]c2c1.[Cl-] | inactive |
| O=c1[nH]c(=O)n([C@@H]2C[C@@H](O)[C@@H](CO)O2)cc1F | inactive |
| C[C@@H]1CN([C@H](C)CO)C(=O)Cc2cc(NC(=O)Cn3cnnn3)ccc2O[C@H]1CN(C)C(=O)Nc1ccc2c(c1)OCO2 | inactive |
| C[C@H]1CCCCO[C@H](CN(C)Cc2ccccc2)[C@@H](C)CN([C@@H](C)CO)C(=O)c2cc(NC(=O)Nc3ccc(C(F)(F)F)cc3)ccc2O1 | active |
| Cc1ccc(S(=O)(=O)N[C@@H](Cc2ccccc2)C(=O)NCCn2cc(CCC(=O)NO)nn2)cc1 | active |
| C[C@H](CO)N1C[C@H](C)[C@H](CN(C)Cc2ccc(C(=O)Nc3ccccc3N)cc2)Oc2ccc(NC(=O)Nc3ccc(F)cc3)cc2C1=O | inactive |
| C[C@H]1CN([C@@H](C)CO)C(=O)c2c(c3ccccc3n2C)-c2ccccc2CO[C@H]1CN(C)Cc1ccccc1 | inactive |
| CC(C)[C@@H](CC[C@@H](C)[C@H]1CC[C@H]2[C@@H]3[C@H](O)C[C@H]4C[C@@H](NCCCNCCCCN)CC[C@]4(C)[C@H]3CC[C@]12C)OS(=O)(=O)O | active |
| S=C(SN1CCOCC1)N1CCOCC1 | inactive |
| COc1ccc(NC(=O)N(C)C[C@H]2OCCCC[C@H](C)Oc3ccc(NC(=O)Cc4ccccc4)cc3C(=O)N([C@@H](C)CO)C[C@H]2C)cc1 | inactive |
| CC(C)c1nc2cc3sc(C(C)C)nc3cc2s1 | inactive |
| Cc1ccc(S[C@]2(C(=O)NC(C)C)CC(=O)N(Cc3ccccc3Cl)[C@@H]2c2ccc(CO)cc2)cc1 | inactive |
| C[C@H](CO)N1C[C@H](C)[C@H](CN(C)Cc2ccc(Oc3ccccc3)cc2)Oc2ccc(NC(=O)Nc3ccccc3)cc2C1=O | inactive |
| Cc1noc(C)c1NC(=O)N(C)C[C@H]1Oc2ccc(NS(C)(=O)=O)cc2CC(=O)N([C@@H](C)CO)C[C@@H]1C | inactive |
| CO[C@H](CN(C)C(=O)C1CCOCC1)[C@@H](C)CN(C(=O)Nc1ccc(C(F)(F)F)cc1)[C@@H](C)CO | inactive |
| CCOC(=O)[C@@H](N)Cc1ccccc1 | inactive |

| SMILES | cytotoxicity call |
| --- | --- |
| C[C@H](CO)N1C[C@H](C)[C@H](CN(C)S(=O)(=O)c2ccccc2)Oc2ccc(NS(=O)(=O)c3ccc(F)cc3)cc2C1=O | inactive |
| CCCCCCO[C@H](C)c1c(c/2[nH]c1/C=C/1\N=C(/C=C/3\NC4=C(CC(=O)C4=C3C)C3=N/C(=C2)[C@@H](C)[C@@H]3CCC(=O)O)C(=C1C)CC)C | active |
| C[C@@H]1CN([C@@H](C)CO)C(=O)Cc2cc(NC(=O)Nc3cccc4ccccc34)ccc2O[C@H]1CN(C)Cc1ccc(Oc2ccccc2)cc1 | inactive |
| O=C1CCNc2cc3ccccc3cc21 | active |
| O=C(NCCCN1CCOCC1)[C@H]1[C@H](CO)[C@H]2Cn3c(cccc3=O)[C@@H]1N2C(=O)C1CCCC1 | inactive |
| CN(C)CCCCNC(=O)[C@H]1C[C@H]2C(=O)NCC(=O)N2[C@H]1c1cccc(OCCO)c1 | inactive |
| C[C@@H]1CCCCO[C@@H](CN(C)C(=O)C2CCCCC2)[C@@H](C)CN([C@@H](C)CO)C(=O)c2cc(NC(=O)Nc3ccc(F)cc3)ccc2O1 | inactive |
| CC12C=CC(=O)C=C1CCC1C2C(=O)CC2(C)C1CCC2(O)C(=O)CO (stereo not drawn) | inactive |
| COc1ccc(S(=O)(=O)Nc2ccc3c(c2)C(=O)N([C@H](C)CO)C[C@H](C)[C@H](CN(C)Cc2ccc(Cl)c(Cl)c2)O3)cc1 | inactive |
| Cc1cc(C(=O)Nc2cccc3c2O[C@@H](CN(C)Cc2ccncc2)[C@H](C)CN([C@H](C)CO)C3=O)n(C)n1 | inactive |
| C[C@H]1CN([C@@H](C)CO)C(=O)c2cc(NC(=O)Cc3ccccc3)ccc2O[C@@H]1CN(C)Cc1ccc(Cl)c(Cl)c1 | inactive |
| C[C@H](CO)N1C[C@H](C)[C@@H](CN(C)Cc2ccc3c(c2)OCO3)OCCCC[C@H](C)Oc2ccc(NC(=O)Nc3ccc4c(c3)OCO4)cc2C1=O | inactive |
| Cc1ccc(S(=O)(=O)Nc2ccc3c(c2)C(=O)N([C@H](C)CO)C[C@@H](C)[C@@H](CN(C)Cc2ccc(Cl)c(Cl)c2)OCCCC[C@H](C)O3)cc1 | inactive |
| COCCOC(=O)N1C(=O)[C@@]2(c3cc(C#CCNC(N)=O)ccc31)[C@H](C(=O)N1CCCCCCC1)[C@H]1C(=O)O[C@H](c3ccccc3)[C@H](c3ccccc3)N1[C@@H]2c1ccccc1OCCO | inactive |
| C[C@H](CO)N1C[C@H](C)[C@@H](CN(C)Cc2ccc(Oc3ccccc3)cc2)Oc2ccc(NC(=O)Nc3ccc(C(F)(F)F)cc3)cc2C1=O | inactive |
| NNC(=S)NCc1ccc(F)cc1 | inactive |
| Cc1noc(C)c1NC(=O)N(C)C[C@@H]1Oc2ccc(NS(=O)(=O)c3ccccc3)cc2C(=O)N([C@@H](C)CO)C[C@H]1C | inactive |
| COc1cccc(S(=O)(=O)N[C@H]2C=C[C@H](CC(=O)NC3CCC3)O[C@H]2CO)c1 | inactive |
| CC(C)CC#Cc1ccc2c(c1)O[C@@H](CN(C)C(=O)C1CCOCC1)[C@H](C)CN([C@@H](C)CO)S2(=O)=O | inactive |
| COc1ccccc1NC(=O)N(C)C[C@H]1OCc2ccccc2-c2c(n(C)c3ccccc23)C(=O)N([C@H](C)CO)C[C@@H]1C | inactive |
| NC(Cc1c[nH]c2ccccc12)C(=O)O (stereo not drawn) | inactive |
| COc1cccc(-c2ccc3c(c2)O[C@H](CN(C)C(=O)C2CCOCC2)[C@@H](C)CN([C@@H](C)CO)S3(=O)=O)c1 | inactive |
| CC(C)c1nc(CN(C)C(=O)N[C@@H](CCN2CCOCC2)C(=O)N[C@H](CC[C@H](Cc2ccccc2)NC(=O)OCc2cncs2)Cc2ccccc2)cs1 | inactive |
